Holding throughout (settings): mRNA level, 48 h; actives raise or lower the signal
Read-out in one assay: Caspase-3 (Homo sapiens) (UniProt P42574)
In words: LTEA_HepaRG_CASP3: Life Technologies and Expression Analysis (LTEA) Assay for cysteine-aspartic acid protease (CASP3) using HepaRG (AID 2283477). The procedure, abridged: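 HepaRG, 48 h exposure, 8 conc. (top 100 uM, half-log steps, duplicate), 0.5% DMSO vehicle; qRT-PCR of CASP3 transcript, housekeeping-normalised (ACTB/GAPDH/POLR2A); bidirectional curve fit vs DMSO baseline.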

Read-out in assay [1]: Cytochrome P450 (CYP24A1), CYP24A1 (gene 1591)
In words: LTEA_HepaRG_CYP24A1: Life Technologies and Expression Analysis (LTEA) Assay for Cytochrome P450 (CYP24A1) using HepaRG (AID 2283478). The procedure, abridged: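 qRT-PCR read-out: CYP24A1 transcript levels normalized to three housekeeping genes, bidirectional curve fits against 0.5% DMSO baseline. Human HepaRG cells treated 48 h with chemicals at eight concentrations from 100 uM in half-log steps.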

Read-out in assay [2]: Cytochrome P450 (CYP1A2), CYP1A2 (gene 1544)
Kind of assay: LTEA_HepaRG_CYP1A2: Life Technologies and Expression Analysis (LTEA) Assay for Cytochrome P450 (CYP1A2) using HepaRG (AID 2283479). The procedure, abridged: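 HepaRG, 48 h exposure, top 100 uM, half-log 8-pt, 0.5% DMSO vehicle, duplicates. Readout: TaqMan qRT-PCR of CYP1A2 mRNA, housekeeping-normalized (ACTB/GAPDH/POLR2A). Gain/loss fit relative to DMSO baseline.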

Read-out in assay [3]: cysteine-aspartic acid protease (CASP8), CASP8 (gene 841)
In words: LTEA_HepaRG_CASP8: Life Technologies and Expression Analysis (LTEA) Assay for cysteine-aspartic acid protease (CASP8) using HepaRG (AID 2283480). The procedure, abridged: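 Differentiated human HepaRG cells, plated 48 h then switched to serum-free induction medium, were exposed in duplicate for 48 h to 8 half-log concentrations up to 100 uM in 0.5% DMSO. CASP8 mRNA was quantified by qRT-PCR, normalized to ACTB/GAPDH/POLR2A.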

Read-out in assay [4]: Cytochrome P450 (CYP2B6), CYP2B6 (gene 1555)
In words: LTEA_HepaRG_CYP2B6: Life Technologies and Expression Analysis (LTEA) Assay for Cytochrome P450 (CYP2B6) using HepaRG (AID 2283481). Summed up: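 Read-out is CYP2B6 mRNA by TaqMan qRT-PCR, normalized to three housekeeping genes and fitted bidirectionally against 0.5% DMSO baseline. Human HepaRG cells received test chemicals for 48 h, top concentration 100 uM, half-log dilutions.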

Read-out in assay [5]: Cytochrome P450 2C19 (Homo sapiens) (UniProt P33261)
In words: LTEA_HepaRG_CYP2C19: Life Technologies and Expression Analysis (LTEA) Assay for CYP2C19 using HepaRG (AID 2283482). Summed up: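 HepaRG, 48 h chemical exposure, 8-pt half-log series from 100 uM in 0.5% DMSO, duplicates. Readout: CYP2C19 mRNA by TaqMan qRT-PCR, housekeeping-normalized. Bidirectional fit vs DMSO baseline; phenobarbital 1mM as induction control.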

Read-out in another assay: CYP2C8 (gene 1558)
Kind of assay: LTEA_HepaRG_CYP2C8: Life Technologies and Expression Analysis (LTEA) Assay for CYP2C8 using HepaRG (AID 2283483). The procedure, abridged:
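Differentiated human HepaRG cells were exposed for 48 h in serum-free induction medium to eight half-log concentrations up to 100 uM in 0.5% DMSO, in duplicate. CYP2C8 mRNA was measured by TaqMan qRT-PCR, normalized to ACTB, GAPDH and POLR2A, and fitted bidirectionally against DMSO.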

Read-out in the next assay: CYP2C9 (gene 1559)
In words: LTEA_HepaRG_CYP2C9: Life Technologies and Expression Analysis (LTEA) Assay for CYP2C9 using HepaRG (AID 2283484). The procedure, abridged: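 Differentiated human HepaRG cells were exposed 48 h in serum-free induction medium to eight half-log concentrations up to 100 uM in 0.5% DMSO. CYP2C9 mRNA was measured by qRT-PCR, normalized to ACTB, GAPDH and POLR2A, and fitted bidirectionally against DMSO.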

Read-out in another assay: CYP2E1 (gene 1571)
Kind of assay: LTEA_HepaRG_CYP2E1: Life Technologies and Expression Analysis (LTEA) Assay for CYP2E1 using HepaRG (AID 2283485). Summed up:
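HepaRG cells in serum-free induction medium exposed 48 h to test chemicals, 8 half-log concentrations up to 100 uM in 0.5% DMSO, duplicate. CYP2E1 mRNA by qRT-PCR, normalized to ACTB, GAPDH, POLR2A; bidirectional fit versus DMSO.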

Read-out in another assay: CYP4A11 (gene 1579)
Kind of assay: LTEA_HepaRG_CYP4A11: Life Technologies and Expression Analysis (LTEA) Assay for CYP4A11 using HepaRG (AID 2283486). The procedure, abridged:
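CYP4A11 transcript levels were quantified by TaqMan qRT-PCR after HepaRG human liver cells were treated for 48 hours with test chemicals (top 100 uM, half-log dilutions, 0.5% DMSO). Gain or loss of signal was fitted relative to DMSO.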

Read-out in assay [6]: Cytochrome P450 3A4 (Homo sapiens) (UniProt P08684)
Kind of assay: LTEA_HepaRG_CYP3A4: Life Technologies and Expression Analysis (LTEA) Assay for CYP3A4 using HepaRG (AID 2283487). The procedure, abridged: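 CYP3A4 transcript measured by TaqMan qRT-PCR and normalized to three housekeeping genes after 48 h chemical exposure of human HepaRG cells. Top concentration 100 uM, half-log steps, 0.5% DMSO vehicle; gain or loss fitted against DMSO baseline.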

Read-out in assay [7]: DNA damage-inducible transcript 3 (DDIT3), DDIT3 (gene 1649)
In words: LTEA_HepaRG_DDIT3: Life Technologies and Expression Analysis (LTEA) Assay for DNA damage-inducible transcript 3 (DDIT3) using HepaRG (AID 2283488). The procedure, abridged: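 Differentiated human HepaRG cells in serum-free induction medium were exposed in duplicate for 48 h to 8 concentrations (top 100 uM, half-log steps, 0.5% DMSO). DDIT3 mRNA measured by TaqMan qRT-PCR, normalized to ACTB/GAPDH/POLR2A; bidirectional fit versus DMSO.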

Read-out in assay [8]: Pro-epidermal growth factor (Homo sapiens) (UniProt P01133)
Kind of assay: LTEA_HepaRG_EGF: Life Technologies and Expression Analysis (LTEA) Assay for Epidermal growth factor (EGF) using HepaRG (AID 2283489). Summed up: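 qRT-PCR readout of EGF transcript after 48 h chemical exposure of HepaRG cells; eight concentrations from 100 uM down in half-log steps, duplicate wells, 0.5% DMSO vehicle. Bidirectional curve fitting against DMSO baseline.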

Read-out in assay [9]: Early growth response protein 1 (EGR1) transcription factor, EGR1 (gene 1958)
In words: LTEA_HepaRG_EGR1: Life Technologies and Expression Analysis (LTEA) Assay for Early growth response protein 1 (EGR1) transcription factor using HepaRG (AID 2283490). The procedure, abridged:
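Differentiated human HepaRG cells in serum-free induction medium were exposed in duplicate for 48 h to eight concentrations (top 100 uM, half-log steps) in 0.5% DMSO. EGR1 mRNA was quantified by qRT-PCR, normalized to ACTB, GAPDH and POLR2A, and fitted bidirectionally versus DMSO.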

Read-out in assay [10]: Cytochrome P450 3A7 (Homo sapiens) (UniProt P24462)
In words: LTEA_HepaRG_CYP3A7: Life Technologies and Expression Analysis (LTEA) Assay for CYP3A7 using HepaRG (AID 2283492). Summed up: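 CYP3A7 transcript levels were read by TaqMan qRT-PCR on Fluidigm arrays after 48 h chemical exposure of human HepaRG cells, with housekeeping-gene normalisation. Eight half-log concentrations up to 100 uM in 0.5% DMSO were tested in duplicate.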

Read-out in the next assay: CYP3A5 (gene 1577)
In words: LTEA_HepaRG_CYP3A5: Life Technologies and Expression Analysis (LTEA) Assay for CYP3A5 using HepaRG (AID 2283493). Summed up: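 Differentiated HepaRG cells in serum-free induction medium were dosed 48 h with test chemicals (8-point half-log series, top 100 uM, 0.5% DMSO, duplicate). CYP3A5 mRNA measured by qRT-PCR, normalized to ACTB, GAPDH, POLR2A; bidirectional fit versus DMSO.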

Read-out in assay [11]: Fatty Acid-Binding Protein 1 (FABP1), FABP1 (gene 2168)
Kind of assay: LTEA_HepaRG_FABP1: Life Technologies and Expression Analysis (LTEA) Assay for Fatty Acid-Binding Protein 1 (FABP1) using HepaRG (AID 2283494). Summed up:
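Differentiated human HepaRG cells were exposed in duplicate for 48 h in serum-free induction medium to 8-point half-log concentration series topping at 100 uM in 0.5% DMSO. FABP1 mRNA measured by TaqMan qRT-PCR, normalized to ACTB/GAPDH/POLR2A; bidirectional fit versus DMSO.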

Read-out in assay [12]: Cytochrome P450 4A22 (Homo sapiens) (UniProt Q5TCH4)
In words: LTEA_HepaRG_CYP4A22: Life Technologies and Expression Analysis (LTEA) Assay for Cytochrome P450 4A22 (CYP4A22) using HepaRG (AID 2283495). The procedure, abridged:
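HepaRG, 48 h post-plating -> serum-free induction medium; dosed 48 h, duplicate, 8 conc. (100 uM top, half-log), 0.5% DMSO. Readout: CYP4A22 mRNA by qRT-PCR, ACTB/GAPDH/POLR2A normalization; gain/loss fit relative to DMSO.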

Read-out in assay [13]: Cytochrome P450 7A1 (Homo sapiens) (UniProt P22680)
Kind of assay: LTEA_HepaRG_CYP7A1: Life Technologies and Expression Analysis (LTEA) Assay for Cytochrome P450 7A1 (CYP7A1) using HepaRG (AID 2283496). Summed up:
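Gene expression endpoint in human HepaRG liver cells treated for 48 h with test chemicals (up to 100 uM, 0.5% DMSO). Values come from bidirectional concentration-response fitting versus DMSO.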

Read-out in assay [14]: Ezrin (EZR), EZR (gene 7430)
In words: LTEA_HepaRG_EZR: Life Technologies and Expression Analysis (LTEA) Assay for Ezrin (EZR) using HepaRG (AID 2283491). Summed up: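 HepaRG, 48 h chemical exposure, 8-pt half-log series from 100 uM, 0.5% DMSO vehicle, duplicates. Read-out: EZR mRNA by TaqMan qRT-PCR (Fluidigm array), housekeeping-normalized; bidirectional curve fit vs DMSO baseline.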

Activity calls are given as the source filed them. Rule for the calls: active = hit-call score of the fitted dose curve at least 0.9, where 1 is the maximum; inactive = score below 0.9.

Cytochrome P450 3A7 (Homo sapiens), sequence (P24462 whole entry, looked up): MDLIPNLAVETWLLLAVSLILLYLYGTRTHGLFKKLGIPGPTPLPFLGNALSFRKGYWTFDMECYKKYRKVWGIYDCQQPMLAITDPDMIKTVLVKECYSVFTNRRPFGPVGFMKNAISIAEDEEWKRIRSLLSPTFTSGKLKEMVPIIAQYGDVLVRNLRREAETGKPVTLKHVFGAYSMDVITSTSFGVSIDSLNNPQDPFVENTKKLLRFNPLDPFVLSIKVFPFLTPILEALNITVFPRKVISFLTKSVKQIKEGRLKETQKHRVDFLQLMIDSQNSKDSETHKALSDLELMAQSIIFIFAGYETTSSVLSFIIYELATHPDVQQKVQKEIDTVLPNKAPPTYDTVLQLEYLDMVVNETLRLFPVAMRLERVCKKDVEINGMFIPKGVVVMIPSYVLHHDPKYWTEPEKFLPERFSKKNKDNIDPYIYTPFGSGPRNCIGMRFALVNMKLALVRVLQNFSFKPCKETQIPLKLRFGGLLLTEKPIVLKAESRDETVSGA
Caspase-3 (Homo sapiens), sequence (P42574 whole entry, looked up): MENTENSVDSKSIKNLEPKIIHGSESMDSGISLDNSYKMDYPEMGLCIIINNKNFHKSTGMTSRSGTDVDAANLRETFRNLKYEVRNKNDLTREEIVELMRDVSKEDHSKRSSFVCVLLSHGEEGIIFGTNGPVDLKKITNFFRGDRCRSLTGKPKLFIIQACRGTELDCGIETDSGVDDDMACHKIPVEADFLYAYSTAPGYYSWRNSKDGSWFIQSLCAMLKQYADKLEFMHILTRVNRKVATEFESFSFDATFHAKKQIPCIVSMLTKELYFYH
Cytochrome P450 3A4 (Homo sapiens), sequence (P08684 whole entry, looked up): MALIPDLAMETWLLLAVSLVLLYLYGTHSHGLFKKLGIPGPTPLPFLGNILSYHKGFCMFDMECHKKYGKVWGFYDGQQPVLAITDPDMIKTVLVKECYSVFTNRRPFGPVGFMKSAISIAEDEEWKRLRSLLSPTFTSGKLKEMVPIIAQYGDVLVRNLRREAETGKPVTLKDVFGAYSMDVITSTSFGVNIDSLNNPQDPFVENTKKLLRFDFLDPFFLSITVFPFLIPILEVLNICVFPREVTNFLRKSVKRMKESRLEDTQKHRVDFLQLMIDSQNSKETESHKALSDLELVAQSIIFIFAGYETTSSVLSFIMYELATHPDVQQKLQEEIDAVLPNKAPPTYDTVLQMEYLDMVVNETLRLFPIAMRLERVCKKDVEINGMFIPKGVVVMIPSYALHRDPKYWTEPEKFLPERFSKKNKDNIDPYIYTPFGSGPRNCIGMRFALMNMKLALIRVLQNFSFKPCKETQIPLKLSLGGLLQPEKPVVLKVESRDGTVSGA
Cytochrome P450 2C19 (Homo sapiens), sequence (P33261 whole entry, looked up): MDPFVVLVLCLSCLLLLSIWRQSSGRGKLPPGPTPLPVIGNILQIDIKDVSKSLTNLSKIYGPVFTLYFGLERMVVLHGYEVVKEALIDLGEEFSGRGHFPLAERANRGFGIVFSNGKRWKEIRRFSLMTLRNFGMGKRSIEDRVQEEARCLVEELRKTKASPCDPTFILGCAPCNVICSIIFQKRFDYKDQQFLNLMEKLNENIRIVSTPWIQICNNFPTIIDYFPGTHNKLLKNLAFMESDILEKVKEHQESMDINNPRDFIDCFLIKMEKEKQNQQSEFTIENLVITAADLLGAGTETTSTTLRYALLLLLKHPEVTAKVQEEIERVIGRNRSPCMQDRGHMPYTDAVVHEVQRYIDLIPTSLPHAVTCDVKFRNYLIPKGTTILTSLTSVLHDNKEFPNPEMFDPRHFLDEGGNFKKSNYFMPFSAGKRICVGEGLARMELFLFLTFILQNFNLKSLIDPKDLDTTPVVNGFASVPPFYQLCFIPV

The AC50 is the midpoint of the concentration-response curve, whichever way the signal moves. As for `CN1CCN(Cc2cc(-c3ccc4[nH]c(=O)oc4c3)co2)[C@@H](c2ccc(F)cc2)C1`, the outcome (with Caspase-3 (Homo sapiens); in assay [1]; in [3]; in assay [5]; with CYP2C8 (gene 1558); in [6]) was inactive. The outcome (in [7]; in assay [8]; in assay [9]; with CYP3A5 (gene 1577); in assay [11]; in assay [13]) was inactive. Further, the half-maximal activity concentration (AC50) was 65.7 µM (active) in assay [2]; 86.7 µM (active) in assay [4]; 88 µM (active) with CYP2C9 (gene 1559); 50 µM (active) with CYP2E1 (gene 1571); 78.5 µM (active) with CYP4A11 (gene 1579); 11.5 µM (active) in assay [10]. Further, the AC50 in assay [12] is 50 µM (active).
Turning to `Nc1ccc2c(c1)C(=O)c1ccccc1C2=O`, the result (in the assay with Caspase-3 (Homo sapiens); in assay [1]; in [3]; in assay [5]; in [6]; in [10]) was inactive. Also, the AC50 is 4.96 µM (active) in [2]; 11.3 µM (active) in [4]; 3.97 µM (active) with CYP2C8 (gene 1558); 1.04 µM (active) in the assay with CYP2C9 (gene 1559); 14.3 µM (active) with CYP2E1 (gene 1571); 29 µM (active) with CYP4A11 (gene 1579). Moreover, the AC50 in assay [7] was 20.9 µM (active); in [8], 6.13 µM (active); in assay [9] it was 10.4 µM (active); in the assay with CYP3A5 (gene 1577), 1.6 µM (active); in assay [11], 13.6 µM (active); in [12], 31 µM (active). The AC50 in assay [13] was 8.9 µM (active).
`CCOc1ccc2c(c1)C(C)=CC(C)(C)N2`: the compound was classed as inactive (with Caspase-3 (Homo sapiens); in assay [1]; in [3]; in the assay with CYP2C8 (gene 1558); in the assay with CYP2C9 (gene 1559); in the assay with CYP4A11 (gene 1579)). Also, the outcome (in assay [7]; in assay [8]; in assay [9]; with CYP3A5 (gene 1577); in assay [12]) was inactive. The concentration at half-maximal activity (AC50) in [2] was 13 µM (active); in [4], 0.551 µM (active); with CYP2E1 (gene 1571), 30 µM (active); in assay [6], 1.73 µM (active); in [10], 1.12 µM (active); in assay [11], 50 µM (active). Further, in [13], the AC50 is 33.3 µM (active).
Regarding `O=c1[nH]cc(F)c(=O)[nH]1`, the call (in the assay with Caspase-3 (Homo sapiens); in [3]; in [4]; in [5]; in the assay with CYP2C8 (gene 1558); with CYP2C9 (gene 1559)) was inactive. For the same compound, the compound was classed as inactive (in assay [6]; in [7]; in assay [8]; in [14]; in [10]; with CYP3A5 (gene 1577)). For the same compound, the outcome in assay [11] was inactive. Further, the AC50 in assay [2] was 51 µM (active); with CYP2E1 (gene 1571) it was 51 µM (active); with CYP4A11 (gene 1579), 51 µM (active); in assay [9] it was 70.9 µM (active); in [12], 35 µM (active); in [13], 64.6 µM (active).

Values taken from PubChem BioAssay (EPA / NIEHS).
